Test results as given in PubChem BioAssay (NCATS).
Results filed as inconclusive are left out. A call without a number means that no potency is given here. Active and inactive are the calls of the source. The call rests on the fitted dose curve; in most records, active means well fitted cell-killing curve with a large enough effect; inconclusive means small, poorly fitted or top-dose-only effect; inactive means flat fitted curve, though single readings scatter.

Assay: Cell Viability - LYMP2-011 (AID 969); further: nearly all actives have a fitted effect of over 60% in size
Conditions: LYMP2-011 lymphoblastoid cells viability; series mostly up to 92.2 µM
From the text: NIH Chemical Genomics Center [NCGC]
NIH Molecular Libraries Screening Centers Network [MLSCN]
National Institutes of Environmental Health Sciences [NIEHS]
National Toxicology Program [NTP]
We have developed a 1536-well cell-based assay for quantitative high throughput screening (qHTS) against a number of cell lines to determine in vitro cytotoxicity of small molecules. This particular assay uses a human lymphoblastoid cell line (LYMP2-011) purchased from Coriell Institute for Medical Research.
NCGC Assay Protocol Summary:
The CellTiter-Glo luminescent cell viability assay (Promega) is a homogeneous method to measure the number of viable cells in culture. The end point readout of this assay is based on quantitation of intracellular ATP, an indicator of metabolic activity, using the luciferase reaction. Luciferase catalyzes the oxidation of beetle Luciferin to oxyluciferin and light in the presence of ATP. The luminescent signal is proportional to amount of ATP present.
Using the CellTiter-Glo luminescent cell viability assay, the amount of cellular ATP was measured in the lymphoblastoid cell line with complete culture medium following compound treatment for 24 hours. The assay was performed in opaque white Kalypsys 1536-well plates. In the screen, tetraoctylammonium bromide was used as positive control. Library compounds were measured for their ability to cause acute toxicity in the cell line, as reflected by a decrease in intracellular ATP levels, in a concentration-dependent manner. […] AC50 values were determined from concentration-response data modeled with the standard Hill equation.
qHTS protocol for CellTiter Glo lymphoblastoid cellular assay
[Step] [Parameter] [Value] [Description]
1. Reagent; 5 uL; 2500 lymphoblastoid cells/well
2. Time; 5 hr; 37 C incubation
4. Controls; 23 nL; Tetraoctylammonium bromide 6.4pM to 92 uM
5. Time; 24 hr; 37 C incubation
6. Reagent; 5 uL; CellTiter Glo reagent
7. Time; 30 min; Room Temperature
8. Detection; Luminescence; Viewlux plate reader
Keywords: cell viability, cytotoxicity, lymphoblastoid cell line, luminescence, NTPHTS, NTPHTS_NCGC, NIEHS, DSSTox, MLSMR, MLSCN, NIH Roadmap, qHTS, NCGC
Potency means the concentration at half of the fitted maximal effect.

| SMILES | Potency |
| --- | --- |
| N#C/C=C/C#N | 39.8 µM (active) |
| COC(C)(C)C | inactive |
| O=[N+]([O-])c1ccc(O)c([N+](=O)[O-])c1 | inactive |
| c1ccc(Nc2ccc(Nc3ccccc3)cc2)cc1 | inactive |
| ClCc1ccccc1 | inactive |
| O=[N+]([O-])c1ccc2c3c(cccc13)CC2 | inactive |
| CC(Cl)CCl (stereo not given) | inactive |
| Nn1cnnc1 | inactive |
| Clc1cccc2ccccc12 | inactive |
| COC(=O)Nc1nc2ccccc2[nH]1 | inactive |
| C=CC(=O)OCCN(C)C | inactive |
| CCCCCC[N+](=O)[O-] | inactive |
| Clc1ccc(Cl)c(Cl)c1 | inactive |
| C=CC=O | inactive |
| O=[N+]([O-])c1cccc2c([N+](=O)[O-])cccc12 | inactive |
| Cc1ccc2c(c1N)C(=O)c1ccccc1C2=O | inactive |
| ClC(Cl)C(Cl)Cl | inactive |
| CCCCOC(C)=O | inactive |
| CCOC(=O)C1OC1(C)c1ccccc1 (stereo not given) | inactive |
| CCCCOC(=O)c1ccccc1N | inactive |

| SMILES | Potency |
| --- | --- |
| O=[N+]([O-])c1c(Cl)c(Cl)c(Cl)c(Cl)c1Cl | inactive |
| C=CC(=O)OCC(C)C | inactive |
| CCNCC | inactive |
| Oc1cccc(Cl)c1Cl | inactive |
| CC(C)OS(C)(=O)=O | inactive |
| Nc1ccc(-c2ccc(N)c(Cl)c2)cc1Cl | inactive |
| Nc1cc(Cl)cc(C(=O)O)c1Cl | inactive |
| Clc1ccc(C(Cl)(Cl)Cl)c(Cl)c1 | inactive |
| Nc1ccc(Cl)c(Cl)c1 | inactive |
| CC(C)[C@]12CC(=O)[C@H](C)[C@H]1C2 | inactive |
| CC(C)CON=O | inactive |
| Nc1ccccc1-c1ccccc1 | inactive |
| S=c1[nH]c2ccccc2[nH]1 | inactive |
| OCC(Cl)CCl (stereo not given) | inactive |
| Nc1ccc([N+](=O)[O-])cc1[N+](=O)[O-] | inactive |
| CCCCCc1cc(O)cc(O)c1 | inactive |
| CC(C)CC(C)N (stereo not given) | inactive |
| CC(=O)CCC(C)=O | inactive |
| c1ccc(P(c2ccccc2)c2ccccc2)cc1 | inactive |
| c1ccc(C2CO2)cc1 (stereo not given) | inactive |
